Measured values reported in PubChem BioAssay (NCI).
Compounds without any hit were thinned out: in the full panel of roughly 83,000, 20% have a hit.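 Values shown are percent growth following 48 h exposure of cells in 96-well plates to a single concentration of compound; below 10 was considered active.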 The source made the active and inactive calls.

What was measured:
Test in all cases: NCI-60 one-dose screen, 48 h (100 = growth as untreated, 0 = no growth, -100 = all killed)
NCI-H23 lung = details: 10 µM unless noted
NCI-H226 lung = details: 10 µM unless noted
NCI-H322M lung = details: 10 µM unless noted
HOP-62 NSCLC = details: 10 µM unless noted
NCI-H460 lung = details: 10 µM unless noted
HOP-92 NSCLC = details: 10 µM
NCI-H522 lung = details: 10 µM unless noted
A549/ATCC NSCLC = details: 10 µM unless noted
786-0 renal = details: 10 µM unless noted
COLO 205 colon = details: 10 µM unless noted

Measured: growth

COc1cc(OC)c(/C=C/S(=O)(=O)Cc2ccc(OC)c(NCC(=O)NO)c2)c(OC)c1
active: NCI-H522 lung 3.67% | COLO 205 colon -67.6%
inactive: NCI-H23 lung 15.4% | NCI-H226 lung 25.6% | NCI-H322M lung 45.6% | HOP-62 NSCLC 20.8% | NCI-H460 lung 10.8% | HOP-92 NSCLC 51.8% | A549/ATCC NSCLC 22.3% | 786-0 renal 28.1%

NC(N)=Nc1ccc(Oc2cccc(NC(N)=Nc3ccc(Cl)c(C(F)(F)F)c3)c2)cn1
active: HOP-92 NSCLC -1.32% | NCI-H522 lung 9.96%
inactive: NCI-H23 lung 39.4% | NCI-H226 lung 71.9% | NCI-H322M lung 37.9% | HOP-62 NSCLC 52.1% | NCI-H460 lung 19.9% | A549/ATCC NSCLC 42.6% | 786-0 renal 70.3% | COLO 205 colon 22.7%

Cn1cc(CNc2nc3ccc(OC/C(=C/F)CN)cc3o2)ccc1=O
inactive: NCI-H23 lung 107% | NCI-H226 lung 101% | NCI-H322M lung 99.3% | HOP-62 NSCLC 109% | NCI-H460 lung 108% | HOP-92 NSCLC 108% | NCI-H522 lung 99.2% | A549/ATCC NSCLC 108% | 786-0 renal 92.4% | COLO 205 colon 110%

O=C(NNc1nc2cc(F)ccc2n2c(CN3CCC(O)C3)ccc12)c1cnccn1 (stereo not drawn)
active: NCI-H460 lung 5.14% | NCI-H522 lung -0.38% | COLO 205 colon 8.58%
inactive: NCI-H23 lung 20.2% | NCI-H226 lung 18.8% | NCI-H322M lung 24.8% | HOP-62 NSCLC 14.6% | HOP-92 NSCLC 23.2% | A549/ATCC NSCLC 15.2% | 786-0 renal 16.2%

COc1cc(-c2nc(SCCC(C)C)nc(NNC(=O)c3ccncc3)c2C#N)cc(OC)c1OC
inactive: NCI-H23 lung 91.2% | NCI-H226 lung 93% | NCI-H322M lung 64.6% | HOP-62 NSCLC 63.9% | NCI-H460 lung 105% | HOP-92 NSCLC 32.9% | NCI-H522 lung 27.9% | A549/ATCC NSCLC 76.5% | 786-0 renal 32.3% | COLO 205 colon 65.9%

O=C1[C@@H]2Cc3c([nH]c4ccccc34)[C@H](c3c(Cl)cccc3Cl)N2C(=O)CN1C1CCN(CC2CCCCC2)CC1
inactive: NCI-H23 lung 91.3% | NCI-H226 lung 85.9% | NCI-H322M lung 83.5% | HOP-62 NSCLC 104% | NCI-H460 lung 12.7% | HOP-92 NSCLC 64.8% | NCI-H522 lung 24.1% | A549/ATCC NSCLC 64.4% | 786-0 renal 46.6% | COLO 205 colon 96.2%

COc1ccc(C(=O)c2c(N)c(C#N)cn2-c2ccccc2OC)cc1
inactive: NCI-H23 lung 32.8% | NCI-H226 lung 60.5% | NCI-H322M lung 75.2% | HOP-62 NSCLC 56.3% | NCI-H460 lung 17.4% | HOP-92 NSCLC 52.5% | A549/ATCC NSCLC 53.4% | 786-0 renal 43.7% | COLO 205 colon 38.5%
active: NCI-H522 lung -1.29%

O=S(=O)(NCCCNc1nccc(-c2[nH]c(-c3ccccc3)nc2-c2ccc(Cl)c(O)c2)n1)c1ccc(Br)cc1
inactive: NCI-H23 lung 46.1% | NCI-H226 lung 38.3% | NCI-H322M lung 58.4% | HOP-62 NSCLC 46.7% | NCI-H460 lung 22.3% | HOP-92 NSCLC 46% | NCI-H522 lung 26.6% | A549/ATCC NSCLC 30.2% | 786-0 renal 53.4% | COLO 205 colon 81.3%

NC(=O)c1c(NC(=O)c2ccccc2C(F)(F)F)sc2c1CCC(=O)C2
inactive: NCI-H226 lung 37.9% | NCI-H322M lung 105% | HOP-62 NSCLC 93.4% | NCI-H460 lung 58.4% | A549/ATCC NSCLC 94% | 786-0 renal 37.5% | COLO 205 colon 38.3%
active: NCI-H23 lung 4.77% | HOP-92 NSCLC -9.74% | NCI-H522 lung -1.13%

COc1ccc(/C=N/NC(=O)c2cn(C3CC3)c3c(OC)c(N4CC5CCCNC5C4)c(F)cc3c2=O)cc1 (stereo not drawn)
inactive: NCI-H23 lung 85.7% | NCI-H226 lung 99% | NCI-H322M lung 89.7% | HOP-62 NSCLC 101% | NCI-H460 lung 92% | HOP-92 NSCLC 74.5% | NCI-H522 lung 102% | A549/ATCC NSCLC 98.5% | 786-0 renal 84.2% | COLO 205 colon 95.1%

O=C1Nc2ccccc2/C1=C/c1ccc(COCC2CO2)n1-c1ccc(O)cc1 (stereo not drawn)
inactive: NCI-H23 lung 100% | NCI-H226 lung 109% | NCI-H322M lung 107% | HOP-62 NSCLC 105% | NCI-H460 lung 113% | HOP-92 NSCLC 124% | NCI-H522 lung 93.5% | A549/ATCC NSCLC 104% | 786-0 renal 103% | COLO 205 colon 116%

Cn1ccnc1C(=O)/C=C/c1ccc(CNC(=O)c2ccc(Cl)cc2)cc1
active: NCI-H23 lung -7.45% | NCI-H226 lung 4.1% | NCI-H322M lung 6.29% | NCI-H460 lung -18.9% | NCI-H522 lung 7.07% | A549/ATCC NSCLC 8.09%
inactive: HOP-62 NSCLC 16.3% | HOP-92 NSCLC 10.3% | 786-0 renal 12.4% | COLO 205 colon 13.6%

CN(C)CCNC(=O)c1ccc(-c2nc3ccc4[nH]ncc4c3c3c2COCC3)cc1
active: NCI-H23 lung -5.76% | NCI-H226 lung 9.31% | NCI-H322M lung 2.32% | HOP-62 NSCLC 5.23% | NCI-H460 lung 6.12% | HOP-92 NSCLC -24.1% | NCI-H522 lung -46% | COLO 205 colon -52.3%
inactive: A549/ATCC NSCLC 38.5% | 786-0 renal 22.6%

CS(=O)(=O)Nc1cc(-c2ccc3ncc(C#N)c(Nc4cccc(Cl)c4F)c3c2)cnc1Cl
active: NCI-H23 lung 8.28% | NCI-H322M lung -10.2% | HOP-62 NSCLC -8.87% | NCI-H460 lung 6.34% | HOP-92 NSCLC -25% | NCI-H522 lung 1.54% | A549/ATCC NSCLC 4.61% | 786-0 renal 4.98% | COLO 205 colon -74.5%
inactive: NCI-H226 lung 10.4%

O=C(O)c1ccc(-n2cc(CNc3cccc(Cl)c3)c(-c3ccc(F)cc3)n2)cc1
inactive: NCI-H23 lung 101% | NCI-H226 lung 112% | NCI-H322M lung 103% | HOP-62 NSCLC 101% | NCI-H460 lung 98% | HOP-92 NSCLC 105% | NCI-H522 lung 92.2% | A549/ATCC NSCLC 92.7% | 786-0 renal 110% | COLO 205 colon 120%

N#Cc1cnc2ccc(-c3cnc(N)nc3)cc2c1N1CCc2cc(F)c(Cl)cc21
inactive: NCI-H322M lung 10% | NCI-H522 lung 10.4%
active: NCI-H23 lung 9.66% | NCI-H226 lung 9.54% | HOP-62 NSCLC 2.88% | NCI-H460 lung 7.28% | HOP-92 NSCLC -19% | A549/ATCC NSCLC 4.58% | 786-0 renal 3.11% | COLO 205 colon 6.97%

COc1ccc2c(c1)c(CC(=O)[Se]CC(=O)O)c(C)n2C(=O)c1ccc(Cl)cc1
active: NCI-H460 lung 5.72%
inactive: NCI-H23 lung 78.9% | NCI-H226 lung 100% | NCI-H322M lung 46.8% | HOP-62 NSCLC 29.3% | HOP-92 NSCLC 93.7% | NCI-H522 lung 100% | A549/ATCC NSCLC 21.6% | 786-0 renal 106% | COLO 205 colon 129%

COc1ccc(S(=O)(=O)NCCCNc2nccc(-c3[nH]c(-c4ccccc4)nc3-c3ccc(Cl)c(O)c3)n2)cc1
inactive: NCI-H23 lung 83.4% | NCI-H226 lung 103% | NCI-H322M lung 96.5% | HOP-62 NSCLC 91.7% | NCI-H460 lung 85.6% | HOP-92 NSCLC 114% | NCI-H522 lung 69.1% | A549/ATCC NSCLC 102% | 786-0 renal 125% | COLO 205 colon 86.3%

O=C(NCc1ncc[nH]1)c1ccc(-c2nc3ccc4[nH]ncc4c3c3c2CCCC3)cc1
active: NCI-H460 lung 8.85% | HOP-92 NSCLC -7.23% | NCI-H522 lung -65% | COLO 205 colon -10.4%
inactive: NCI-H23 lung 14.4% | NCI-H226 lung 36% | NCI-H322M lung 21.4% | HOP-62 NSCLC 17.8% | A549/ATCC NSCLC 48.2% | 786-0 renal 25.4%

NS(=O)(=O)c1ccc(Nc2nc(N/N=C/c3ccccn3)nc(Nc3ccccc3)n2)cc1
inactive: A549/ATCC NSCLC 35.1%
active: NCI-H23 lung -7.29% | NCI-H226 lung -49.1% | NCI-H322M lung -9.94% | HOP-62 NSCLC -28.6% | NCI-H460 lung 3.8% | HOP-92 NSCLC -46.6% | NCI-H522 lung -32.6% | 786-0 renal 8.47% | COLO 205 colon -42.1%

CC(=O)C1=C(C)NC(NN)=NC1c1cccc(Cl)c1 (stereo not drawn)
inactive: NCI-H23 lung 99.9% | NCI-H226 lung 103% | NCI-H322M lung 96.7% | HOP-62 NSCLC 99.2% | NCI-H460 lung 112% | HOP-92 NSCLC 99.9% | NCI-H522 lung 97.9% | A549/ATCC NSCLC 110% | 786-0 renal 104% | COLO 205 colon 114%

CS(=O)(=O)Nc1cc(-c2ccc3ncc(C#N)c(NCc4cccc(F)c4)c3c2)cnc1Cl
inactive: NCI-H322M lung 12.5% | NCI-H522 lung 10.7% | 786-0 renal 10.8%
active: NCI-H23 lung -1.85% | NCI-H226 lung 9.2% | HOP-62 NSCLC -6.39% | NCI-H460 lung 5.88% | HOP-92 NSCLC -15.7% | A549/ATCC NSCLC 7.5% | COLO 205 colon -45.9%

O=C(Nc1ccc2c(ccn2Cc2ccccn2)c1)c1ccnnc1
inactive: NCI-H23 lung 94.6% | NCI-H226 lung 87.3% | NCI-H322M lung 98.5% | HOP-62 NSCLC 76.4% | NCI-H460 lung 104% | HOP-92 NSCLC 87.6% | A549/ATCC NSCLC 91.4% | 786-0 renal 86% | COLO 205 colon 110%

COc1ccccc1-n1cc(C#N)c(N)c1C(=O)c1ccc(Cl)cc1
inactive: NCI-H23 lung 90.8% | NCI-H226 lung 97.7% | NCI-H322M lung 103% | HOP-62 NSCLC 87.7% | NCI-H460 lung 87.8% | HOP-92 NSCLC 101% | NCI-H522 lung 22.4% | A549/ATCC NSCLC 94.6% | 786-0 renal 104% | COLO 205 colon 86.8%

CCCCCc1ccc(S(=O)(=O)Nc2cccc(-c3csc(NCCN4CCN(C)CC4)n3)c2)cc1
active: NCI-H460 lung -9.25%
inactive: NCI-H23 lung 84% | NCI-H226 lung 96.7% | NCI-H322M lung 82.9% | HOP-62 NSCLC 89.4% | HOP-92 NSCLC 71.2% | NCI-H522 lung 90.2% | A549/ATCC NSCLC 72.6% | 786-0 renal 60.3% | COLO 205 colon 22.2%

C#CCNC1CCC(c2csc(C#C)n2)=C1C (stereo not drawn)
inactive: NCI-H226 lung 75.4% | NCI-H322M lung 90.8% | HOP-62 NSCLC 28.2% | NCI-H460 lung 98.9% | NCI-H522 lung 49.7% | A549/ATCC NSCLC 96.2% | 786-0 renal 17.1% | COLO 205 colon 105%
active: NCI-H23 lung -39.4% | HOP-92 NSCLC -50.6%

CC(=O)Nc1cccc(Nc2nc(N[C@@H](C)c3ccccc3)c3ccccc3n2)c1
active: NCI-H226 lung 6.42% | NCI-H460 lung 2.67% | 786-0 renal 3.67% | COLO 205 colon -12.3%
inactive: NCI-H23 lung 20.6% | NCI-H322M lung 53.7% | HOP-62 NSCLC 33.9% | HOP-92 NSCLC 13.1% | A549/ATCC NSCLC 19.9%
